Whole data set: some 4,500 sequences, median “median log2 fold change of GCK-ALFA target abundance (FLAG IP / Myc IP barcode read proportion)” near 0.078, cut for the lowest 2% near -0.6. Only a selection was taken, and the lowest values are over-represented in it overall.
B1: GBRAP_128_3320 (protein)
chain: MDEELLAEFKELAEAAKKADLPTLAKLTAEMVALIGQADAETREEMAEIFRKALEELDAEKLDVVADTLRAEMPKLDPEAARVVADLAVDALNLAEEKEE
B2: GBRAP_11_2689 (protein)
chain: KKEKLEEGAKLAEKGAELVERLLREGVDNEELLAELEKTLEELLKLAKKHASPASQKLTEDIKETWKRLLADPENAEEYARELLAGLRVLAGQYLLEIEE
B3: GBRAP_137_3670 (protein)
chain: MIRVEVELENGLAFARITVEGSPEELERAAEIAEDIAGEIPDLAVSVKLTEEGRLEIDVFGTPESVEAFLRRLAERLDRTVEVTTRDEETGEVRRRVIRP
B4: GBRAP_184_5066 (protein)
chain: SVAEETLEVRDLAEARAKLAALRAAVADHRGDLVVHLVLPEFDREIVALVLEGLAEIRAAGYARRVTVGLDADLTEEEADFAIELADAAGVNLTLALPEE
B5: GBRAP_95_7084 (protein)
chain: EEELEEAEALMATAVDLYDAGLEEQAARAIRDALDELEELGYKVADKELLERLLRHFVALALRHFDAEEVERALALAEASGAPAEIIAALRAALAALRAA
B6: GBRAP_79_6747 (protein)
chain: GVEEARRALVEALRVVLPDLTEEEAAEAVASDEALRAALLRAGISEEMAAELLEAIDAIPELAAERFRRTVERMEGLEPEDRRDVLEATIAAVIYEAEQR
B7: GBRAP_160_4279 (protein)
chain: SEKLLELAEELEEDREEILSLVDEISAEEVRTLAVTDLGSILLEAIDLELLSDEEEDELAKIIDDLDAELAAAADASPAERRAIITRHYDKAIELLRKAA
B8: GBRAP_52_6358 (protein)
chain: ALEEALALLREALAAVAAGDEEEARAILEELVATYSEETILAAFERLAEEVADKDVATAEALLETALLLADVMDEAGRDPAVADDIEAIAARTYMAVKAK

These binders were tested against GABARAP, O95166 (assay: median log2 fold change of GCK-ALFA target abundance (FLAG IP / Myc IP barcode read proportion) (log2 ratio); each designed protein is fused to an ALFA-tag nanobody in HEK293 cells to bring the named protein to FLAG-tagged glucokinase (GCK); Myc marks an untargeted standard; higher = target protein stabilised (more abundant)). Conditions: target protein: 3xFLAG-MCP-GCK-ALFA reporter; HEK293 landing pad (RPLP).
GABARAP, O95166, sequence (O95166 whole entry, the tested form may be a part): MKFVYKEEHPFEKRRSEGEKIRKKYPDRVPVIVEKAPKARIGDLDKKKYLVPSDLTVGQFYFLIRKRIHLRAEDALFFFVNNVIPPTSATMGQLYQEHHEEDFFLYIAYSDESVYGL
How it was run: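 Binders fused to an ALFA nanobody were recombined as a library into HEK293 landing-pad cells, which were induced with 2 μg mL^−1 doxycycline and then transfected to express a FLAG-tagged target and a Myc-tagged standard. After 48 h, circular RNA barcodes recovered by anti-FLAG and anti-Myc immunoprecipitation of lysates were reverse transcribed, amplified and sequenced. Each binder's target abundance is the median log2 ratio of FLAG to Myc barcode read proportions, from barcodes present at ≥10^−7 in both replicates, binders carrying ≥3 barcodes per replicate, a 10^−6 pseudocount and pooled replicates.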

Binder	median log2 fold change
B1	0.0824
B2	0.195
B3	0.0906
B4	0.0273
B5	-0.692
B6	0.209
B7	-0.493
B8	-0.632
